Nine compounds from PubChem BioAssay (NCATS) can be followed below.

Inconclusive results are not listed. The source made the active and inactive calls. Unless noted, calls follow the shape of the dose curve; as a rule, active = well fitted inhibition curve with a large enough effect; inconclusive = small, poorly fitted or top-dose-only effect; inactive = no such curve, though single readings can be large or run the other way.

A short description of assay [1]: qHTS profiling of the MIPE4 collection as inhibitors of Plasmodium falciparum (DD2) proliferation (AID 743345; call rule not given here). The settings on record: P. falciparum Dd2 in erythrocytes, SYBR Green DNA, 72 h; at 28.5 µM (top of the series) unless noted. The method in brief:
(§1)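 Parasite DNA was quantified by SYBR Green I fluorescence (ex 485, em 535 nm) after overnight lysis in saponin/Triton buffer at room temperature. Cultures at 0.3% parasitemia and 2.5% hematocrit were first exposed to compound for 72 h at 37 C; signals were normalised to artemisinin (0.29 uM) and vehicle wells.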

Assay [2] can be described thus: qHTS profiling of the MIPE4 collection as inhibitors of Plasmodium falciparum (DD2) proliferation (Rep 2) (AID 743346; call rule not given here). The settings on record: P. falciparum Dd2 in erythrocytes, SYBR Green DNA, 72 h; at 28.5 µM (top of the series) unless noted. The method in brief: as §1
A short description of assay [3]: qHTS profiling of the MIPE4 collection as inhibitors of Plasmodium falciparum (HB3) proliferation (AID 743347; call rule not given here;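 also: plate controls were DMSO vehicle wells for no effect and artemisinin wells for full effect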). The settings on record: P. falciparum HB3 in erythrocytes, SYBR Green DNA, 72 h; at 28.5 µM (top of the series) unless noted. The method in brief: as §1
A short description of assay [4]: High-throughput drug toxicity screening in the BPDCN cell line Gen2.2 (AID 1224824; call rule not given here;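 also: cells exposed to compounds for 48 h before reading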). Particulars: Gen2.2 BPDCN cells; at 45.8 µM (top of the series) unless noted. In outline: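 Gen2.2 cells (500/well) in phenol red-free RPMI with 10% FBS were exposed to compounds for 48 h at 37 °C, 5% CO2. Viability was read by CellTiter-Glo luminescence and normalized to DMSO (100%) and 9.2 uM bortezomib (0%).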

A short description of assay [5]: High-throughput drug toxicity screening in the BPDCN cell line Cal-1 (AID 1224825; call rule not given here). The settings on record: Cal-1 BPDCN cell viability, qHTS; at 45.8 µM (top of the series) unless noted. In outline: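 Viability of the BPDCN line Cal-1 is measured as ATP-based luminescence (CellTiter-Glo) following 48 h incubation with compounds. Percent activity uses DMSO-treated wells as 100% and 9.2 uM bortezomib as 0%.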

Assay [6] is described as follows: qHTS assay for measurement of the activity of small molecule inhibitors on Zika virus induced Caspase-3 activity in human iPSC derived neural progenitor cells (hNPCs) (AID 1224857). Also: % of control where 0% means no effect; nearly all actives have a fitted effect of over 65% in size. The method in brief:
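Human iPSC-derived neural progenitor cells pretreated 1 hr with compounds, then infected with Zika virus (2 FFU/cell) for 6 hours at 37 C. Caspase-3/7 measured by Caspase-Glo luminescence; % inhibition calculated from induction scaled to uninfected (0%) and infected (100%) wells.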

The nature of assay [7]: qHTS assay for measurement of the activity of small molecule inhibitors on Zika virus induced Caspase-3 activity in human astrocytoma cells (AID 1224859).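 Also: plate controls were ZIKV-infected untreated cells for no effect and uninfected cells for full effect.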 In outline: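 SNB-19 astrocytoma cells, 250/well, pretreated 1 h with compounds, then Zika virus at 2 FFU/cell for 6 h at 37 C; Caspase-Glo 3/7 luminescence after 30 min; percent inhibition normalised to uninfected and infected controls.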

The nature of assay [8]: qHTS Screen of the MIPE 4.0 Collection Against Ewings Sarcoma (RDES) (AID 1259252). Also: nearly all actives have a fitted effect of over 35% in size. Also: potency is read from the fitted curve at half-maximal effect. The method in brief: (§2)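 Measured: ATP luminescence (CellTiter-Glo) 10 min after reagent addition, following 48 h drug treatment. Relative luciferase units converted to percent activity, with no-cell wells as full and DMSO wells as zero inhibition.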
Assay [9] in a line: qHTS Screen of the MIPE 4.0 Collection Against Ewings Sarcoma (TC71) (AID 1259253). Also: nearly all actives have a fitted effect of over 40% in size. Also: potency is read from the fitted curve at half-maximal effect. In outline:
as §2

Assay [10] is described as follows: qHTS Screen of the MIPE 4.0 Collection Against Ewings Sarcoma (EW8) (AID 1259255). Also: nearly all actives have a fitted effect of over 35% in size. Also: potency is read from the fitted curve at half-maximal effect.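 As to viability: 100% = DMSO-treated cells and 0% = medium-only wells without cells.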 The method in brief: as §2

Take `N#Cc1cc(NC(=O)Nc2nnc(-c3ccncc3)s2)ccc1-c1cn[nH]c1`: the parasite growth remaining, % of DMSO control (lower = more inhibition) in [1] came to 101%. Besides, in [2], the parasite growth, % of control (lower = inhibition) is 74.6%. In [3], this compound yielded a growth, % of control of 41.3%. The cell viability, % of control (lower = more cytotoxic) in [4] is 92.3%. The viability (% of control) in assay [5] amounted to 111%. Also, the Potency result in assay [6], in assay [7], in assay [8], in [9] and in [10] was “inactive” each time.

For `CCCCCCCCc1ccc(CCC(N)(CO)CO)cc1`, the parasite growth remaining, % of DMSO control (lower = more inhibition) in assay [1] is 14.6%. Further, the parasite growth, % of control (lower = inhibition) in assay [2] was 24.2%. The compound also returned a growth, % of control in [3] of 4.09%. Further, in [4], the cell viability, % of control (lower = more cytotoxic) was found to be 4.54%. For the same compound, the viability (% of control) in assay [5] amounted to 3.28%. Also, the Potency result in assay [6] and in assay [7] was “inactive” throughout. For the same compound, the Potency in assay [9] and in assay [10] was 20900 nM (active) in each case.

In the case of `Cn1cc(-c2cnn3c(N)c(Br)c([C@H]4CCCNC4)nc23)cn1`, in assay [1], the parasite growth remaining, % of DMSO control (lower = more inhibition) came to 10.3%. In assay [2], the parasite growth, % of control (lower = inhibition) was 8.07%. In addition, in assay [3], the growth, % of control is 3.69%. The cell viability, % of control (lower = more cytotoxic) in assay [4] is 8.78%. Further, in assay [5], the viability (% of control) came out at 14.4%. The Potency entry in assay [6] and in assay [7] was “inactive” throughout. Moreover, the Potency in [8] is 332 nM (active); in assay [9] it was 118 nM (active); in assay [10], 148 nM (active).

As for `Nc1ccc(C(=O)Nc2cccc(-c3nc(N4CCOCC4)c4oc5ncccc5c4n3)c2)cn1`, in [1], the parasite growth remaining, % of DMSO control (lower = more inhibition) was found to be 6.97%. Further, the parasite growth, % of control (lower = inhibition) in [2] is 9.55%. This compound also had a growth, % of control in assay [3] of 2.51%. Further, in assay [4], the cell viability, % of control (lower = more cytotoxic) amounted to 15.1%. The viability (% of control) in assay [5] worked out at 4.11%. For the same compound, the Potency result in assay [6] and in assay [7] was “inactive” throughout. In addition, the Potency was 18700 nM (active) in assay [8], 16600 nM (active) in assay [9] and 18700 nM (active) in assay [10].

For `O=C1c2c(O)cccc2[C@@H]([C@@H]2O[C@H](CO)[C@@H](O)[C@H](O)[C@H]2O)c2cc(CO)cc(O)c21`, in assay [1], the parasite growth remaining, % of DMSO control (lower = more inhibition) came out at 95.6%. The parasite growth, % of control (lower = inhibition) in assay [2] came to 80.5%. Besides, in assay [3], the growth, % of control worked out at 99.2%. Besides, the cell viability, % of control (lower = more cytotoxic) in assay [4] came out at 185%. Besides, the viability (% of control) in assay [5] came out at 123%. Further, the Potency entry in assay [6], in assay [7], in [9] and in assay [10] was “inactive” in each case.

Regarding `CC(=O)NC(CS)C(=O)O` (stereo unspecified), the parasite growth remaining, % of DMSO control (lower = more inhibition) in assay [1] was 97.9%. For the same compound, the parasite growth, % of control (lower = inhibition) in assay [2] was 118%. This compound displayed a growth, % of control in assay [3] of 60.7%. Also, in assay [4], the cell viability, % of control (lower = more cytotoxic) is 87%. In assay [5], the viability (% of control) worked out at 93.6%. Moreover, the Potency result in assay [6], in assay [7], in assay [9] and in assay [10] was “inactive” in each case.

As for `O=C(C=Cc1ccc(CN(CCO)CCc2c[nH]c3ccccc23)cc1)NO`, in assay [1], the parasite growth remaining, % of DMSO control (lower = more inhibition) was found to be 6.71%. For the same compound, the parasite growth, % of control (lower = inhibition) in [2] was 8.38%. In [3], the growth, % of control stood at 2.54%. Moreover, in assay [4], the cell viability, % of control (lower = more cytotoxic) was 4.89%. Further, the viability (% of control) in [5] is 3.46%. Besides, the Potency entry in assay [6] and in [7] was “inactive” throughout. Further, the Potency is 209 nM (active) in assay [8], 187 nM (active) in assay [9] and 148 nM (active) in [10].

For `CC(C)N(CC[C@H](c1ccccc1)c1cc(CO)ccc1O)C(C)C`, the parasite growth, % of control (lower = inhibition) in assay [2] came to 26.5%. This compound also had a growth, % of control in assay [3] of 103%. Moreover, the cell viability, % of control (lower = more cytotoxic) in [4] is 145%. The viability (% of control) in assay [5] was 101%. The Potency result in assay [6], in assay [7], in assay [8], in [9] and in assay [10] was “inactive” throughout.

On to `CCc1cnn2c(NCc3ccc[n+]([O-])c3)cc(N3CCCC[C@@H]3CCO)nc12`, for which the parasite growth remaining, % of DMSO control (lower = more inhibition) in assay [1] was 14%. For the same compound, the parasite growth, % of control (lower = inhibition) in assay [2] turned out to be 12.6%. In addition, in assay [3], the growth, % of control stood at 8.08%. For the same compound, in assay [4], the cell viability, % of control (lower = more cytotoxic) was found to be 4.38%. In addition, the viability (% of control) in [5] was found to be 3.16%. In addition, the Potency entry in assay [6] and in [7] was “inactive” throughout. The Potency in [8] was 41.8 nM (active); in assay [9] it was 26.4 nM (active); in assay [10] it was 23.5 nM (active).
